Screening results: PubChem, several laboratories
The list is not random: actives were taken first. Their share in the collection is about 1.8%.
ABCB6 inh MLPCN – ABCB6 transporter inhibitors, primary screen, K562-ABCB6 cells, flow cytometry, MLPCN library | fluorescence ratio to DMSO, % at 10 µM | AID 602162, 2011 | hit rate 0.19% among 360,000 | K562-ABCB6 porphyrin accumulation, 1 h; stronger effect = lower value;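 active = fluorescence ratio to DMSO below 75%, the collection mean minus 3 SD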;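 note: signal is porphyrin accumulated inside mitochondria; 100% equals median channel fluorescence of DMSO control wells; lower ratio means ABCB6 inhibition with less porphyrin fluorescence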
Target sequence (Q9NP58 whole entry, looked up): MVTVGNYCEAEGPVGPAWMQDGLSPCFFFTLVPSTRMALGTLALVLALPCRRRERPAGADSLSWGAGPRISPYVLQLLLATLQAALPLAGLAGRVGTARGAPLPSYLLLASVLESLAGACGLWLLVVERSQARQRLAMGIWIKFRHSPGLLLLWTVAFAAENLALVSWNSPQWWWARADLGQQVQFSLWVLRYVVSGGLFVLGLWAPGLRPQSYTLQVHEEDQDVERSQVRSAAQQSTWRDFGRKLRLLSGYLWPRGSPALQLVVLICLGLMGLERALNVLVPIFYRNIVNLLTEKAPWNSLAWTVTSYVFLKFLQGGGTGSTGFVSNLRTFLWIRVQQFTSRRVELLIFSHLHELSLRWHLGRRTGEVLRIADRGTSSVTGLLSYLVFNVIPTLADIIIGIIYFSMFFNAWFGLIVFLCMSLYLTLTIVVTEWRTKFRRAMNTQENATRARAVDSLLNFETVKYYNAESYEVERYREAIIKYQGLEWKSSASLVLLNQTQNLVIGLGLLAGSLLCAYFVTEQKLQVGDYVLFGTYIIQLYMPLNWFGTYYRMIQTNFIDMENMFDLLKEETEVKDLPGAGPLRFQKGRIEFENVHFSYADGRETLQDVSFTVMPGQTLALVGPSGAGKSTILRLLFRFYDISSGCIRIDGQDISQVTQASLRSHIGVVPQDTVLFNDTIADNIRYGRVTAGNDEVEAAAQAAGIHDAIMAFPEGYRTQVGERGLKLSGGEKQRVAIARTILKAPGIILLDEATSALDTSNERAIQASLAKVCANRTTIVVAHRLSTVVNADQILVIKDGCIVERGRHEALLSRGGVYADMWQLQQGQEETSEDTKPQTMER
CendR NRP1 mod – modulators of CendR peptide binding to NRP-1, primary screen, biochemical, fluorescence polarization, uHTS. AID 602438, 2012. FAM-RPARPAR peptide binding to NRP-1. Neuropilin-1 (Homo sapiens), O14786. hit rate 0.85% among 360,000. inhibition, % at 25 µM;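 active = inhibition or corrected inhibition above about 18%, plus a signal ratio from 0.5 to 1.5, limit read from the data, passing the limit was not always enough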
INS-1E GSIS act – GLuc luminescence reporter in INS-1E cells, primary screen for activators of glucose-dependent secretion of insulin; AID 743287, 2014; hit rate 0.61% among 370,000; activation, % at 16.6 µM; INS-1E GLuc reporter insulin secretion, 2-3 h;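 active = lowest replicate activation of at least 40%, so every replicate reaches that level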;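 note: 0% = median of neutral control wells and 100% = median of IBMX positive control wells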
ARNT-TACC3 inh – disruptors of ARNT/TACC3 protein interaction, primary screen, biochemical, AlphaScreen, single concentration; AlphaScreen His-ARNT PAS-B/GST-TACC3 binding, luminescence; TACC3 fragment carries E629A point mutation; hit rate 0.66% among 390,000; Transforming acidic coiled-coil-containing protein 3 (Homo sapiens), Q9Y6A5; inhibition, % at 9.99 µM; AID 623870, 2012;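 active = mean inhibition of replicates at least 50% and at least half of replicates each reaching 50%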;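 note: 0% = complete ARNT plus TACC3 wells and 100% = ARNT alone without TACC3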
iPSC survival up – enhancers of single-cell hiPSC survival, primary screen, ATPlite luminescence. 100% = ROCK inhibitor wells, 0% = DMSO. survival enhancement, % at 20 µM. hit rate 0.044% among 360,000. AID 602274, 2012; in the data active = survival enhancement above about 18%;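 note: cells exposed to compounds for 16 hours before the ATP read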
* marks the source's active call; other numbers are inactive results; nt = no result given.

SMILES	ABCB6 inh MLPCN	CendR NRP1 mod	INS-1E GSIS act	ARNT-TACC3 inh	iPSC survival up
COc1ccc(N(CC(O)CN2CCCCC2)S(=O)(=O)c2ccc(C)cc2)cc1 (centres undefined)	90	24*	nt	0	0
O=C(Nc1cc(F)ccc1F)N1CC(=O)N2[C@H](C1)[C@@H](c1ccc(-c3cccc(F)c3)cc1)[C@@H]2CO	nt	nt	-9	nt	nt
O=C(C1CCC1)N1CC2(C1)[C@H](c1ccccc1)[C@@H](CO)N2Cc1ccccc1F	nt	nt	20	nt	nt
CCOc1ncccc1C(=O)Nc1ccc(F)cc1	101	12	-18	-6	0
CCOc1ccc(Oc2ccc(S(=O)(=O)N3CCOCC3)cc2NC(=O)C2=COCCO2)cc1	97	2	-21	-3	0
NC(CO)C(=O)NNCc1ccc(O)c(O)c1O (centres undefined)	105	5	-9	57*	-2
Cc1cc(C)nc(NS(=O)(=O)c2ccc(N/C=C/C(=O)c3ccc(Cl)c(Cl)c3)cc2)n1	99	-26	63*	-5	-1
CN(Cc1ccccc1)C(=O)CN1CCN(S(=O)(=O)c2ccccc2F)CC1	93	-4	17	nt	26*
O=C1CC(c2ccc(O)cc2)Oc2cc(O)cc(O)c21 (centres undefined)	98	0	6	-2	-1
O=C1CNC(=S)N1CCCn1ccnc1	98	-5	7	60*	0
CN1c2ccccc2N(C)C1(C)c1ccccc1	99	-5	-8	36	-1
COc1ccc(CCNC(=O)COc2cccc(-n3cnnn3)c2)cc1	94	18*	16	-9	0
CC=Cc1ccc2n(c1=O)C[C@@H]1[C@@H](CO)[C@H](C(=O)NCC3CC3)N(CC3CCOCC3)[C@H]21 (mixture of isomers)	nt	nt	5	-4	nt
COc1cc(C(=O)Nc2ccc3c(c2)C(=O)c2ccccc2C3=O)cc(OC)c1OC	99	-5	24	-18	0
CC(=O)c1ccc(NC(=O)CCc2nnc3ccc(N4CCC5(CC4)OCCO5)nn23)cc1	97	5	-3	4	0
Cc1onc(-c2ccccc2)c1C(=O)Nc1c(C)n(C)n(-c2ccccc2)c1=O	106	38*	nt	0	-1
Cc1[nH]c2c(Cl)cccc2c(=O)c1CN1CCCC1	89	20*	nt	-8	-1
COc1ccc2c3c([nH]c2c1)[C@H](CO)N(C(=O)C1CCOCC1)CC31CN(C)C1	nt	nt	14	nt	nt
CCS(=O)(=O)N1CC2(CN(C(=O)CN3CCOCC3)[C@H](CO)c3c2c2ccc(OC)cc2n3C)C1	nt	nt	8	nt	nt
CC(=O)N(C1=C(O)c2ccccc2C(=O)C1=O)C1CCCCC1	88	-3	-1	3	0
CNC[C@H]1Oc2ccc(NC(=O)CCN3CCOCC3)cc2CC(=O)N([C@@H](C)CO)C[C@@H]1C	nt	nt	12	nt	nt
CC=Cc1ccc2n(c1=O)C[C@H]1[C@H](CO)[C@@H](C(=O)NCC3CCCCC3)[C@@H]2N1C(=O)CC (mixture of isomers)	nt	nt	9	11	nt
CCCNC(=O)N(C)C[C@@H]1Oc2cc(C#CC3CC3)ccc2S(=O)(=O)N([C@@H](C)CO)C[C@H]1C	nt	nt	-7	4	nt
O=C(N[C@H]1CC[C@H](CCNC(=O)C2CCOCC2)O[C@H]1CO)c1ccccn1	nt	nt	4	-5	nt
Cc1cc2c(cc1S(=O)(=O)NC1CCCCC1C)OCC(=O)N2 (centres undefined)	101	40*	-1	-3	0
SMILES	ABCB6 inh MLPCN	CendR NRP1 mod	INS-1E GSIS act	ARNT-TACC3 inh	iPSC survival up
Cc1ccc(Cn2c(SC(C)C(N)=O)nc3ccccc3c2=O)cc1 (centres undefined)	97	11	-7	6	0
CC(=O)C1=C(NC(=O)c2ccccc2F)C[C@@H]2[C@H]1C2(C)C	107	17*	nt	-1	-3
COc1ccc(-c2ccc3oc(-c4ccc(OC)cc4)c(C#CCCO)c3c2)cc1	96	8	67*	-20	0
CCCCCCSc1cc(-c2nc3cnccn3c2NCCCC)ccc1OC	119	-32	108*	nt	2
Cc1cc2c(=O)[nH]cnc2s1	103	43*	nt	0	-1
O=C(CSc1n[nH]c(-c2ccccn2)n1)Nc1ccccc1F	100	-2	8	54*	0
CC(C)CC#Cc1ccc([C@@H]2[C@@H](CO)N3C(=O)CN(S(C)(=O)=O)C[C@@H]23)cc1	nt	nt	-13	nt	nt
COc1cc(NS(=O)(=O)c2ccc(Nc3nc(-c4ccccn4)cs3)cc2)nc(OC)n1	98	-11	9	56*	-2
Cc1ccc2oc(-c3cccc(NC(=O)Cc4cccs4)c3)nc2c1	102	-11	65*	0	-3
CCCCCCSc1ccc([C@H]2N[C@@](Cc3ccccc3)(C(=O)OC)[C@H]3C(=O)N(C)C(=O)[C@@H]23)cc1OC	96	28*	nt	-2	-3
CC(=O)c1c(O)cc(C)n(-c2ccc(F)cc2)c1=O	110	-2	-8	-2	0
Cc1cc(NC(=O)CSc2ccc3nnc(-c4ccccn4)n3n2)no1	100	-4	-5	45	0
COc1cc(OC)c(C(=O)Nc2ccc3ccccc3c2)cc1OC	104	4	nt	-3	0
C=CCN1c2ccccc2[C@]23C[C@@H](C(=O)OC)N=C2NC(C(=O)OC)=C(C(=O)OC)[C@H]13	102	33*	-10	-1	-3
Brc1ccc2cccnc2c1	98	-8	nt	1	-2
CC(C)Cn1c2c(c(=O)[nH]c1=O)C(C(F)(F)F)(C(F)(F)F)N=C(CCC1CCCCC1)N2	88	8	54*	-5	-2
O=C(COC(=O)c1ccco1)Nc1nnc(-c2ccccc2)o1	91	-5	6	60*	0
Cc1ccc(-c2ccc([C@@H]3[C@@H](CO)N4CCCCN(C(=O)c5ccncc5)C[C@@H]34)cc2)cc1	nt	nt	-10	-2	nt
Cc1cccc(Cn2ccc(-c3ccc(Cl)cc3)c(C#N)c2=O)c1	100	-20	95*	-6	-4
CCn1cc(/C=C(\NC(=O)c2ccc(OC)cc2)C(=O)N2CCN(C)CC2)c2ccccc21	107	-3	-16	48*	0
O=[N+]([O-])c1cc(-c2nc3nc4ccccc4nc3n2CCc2ccccc2)cc([N+](=O)[O-])c1	108	28*	-10	-1	-1
C[C@H](CO)N1C[C@H](C)[C@@H](CN(C)S(=O)(=O)c2ccc(Cl)cc2)Oc2c(NC(=O)CCCCCC(=O)Nc3ccccc3N)cccc2C1=O	nt	nt	-25	nt	nt
CCCC(=O)Nc1ccc2c(c1)OC[C@H](C)N(Cc1ccc(-c3ccccn3)cc1)C[C@H](C)[C@@H](OC)CN(C)C2=O	nt	nt	-28	nt	nt
COc1ccc2c3c(n(C)c2c1)[C@H](CO)N(C(=O)c1ccncc1)CC31CN(S(C)(=O)=O)C1	nt	nt	20	nt	nt
COCCNC(=O)CCCn1c(=O)c2ccccc2n(Cc2ccccc2C#N)c1=O	106	10	54*	4	0
